Measurements as given in PubChem BioAssay (EPA / NIEHS).
Records with an inconclusive call do not appear. Calls of active or inactive are those of the source. Rule for the calls, unless noted: active = hit-call score of the fitted dose curve at least 0.9, where 1 is the maximum; inactive = score below 0.9.

Experiments:
[1] = TOX21_PR_LUC_Followup_Antagonist_viability: Viability Assessment in the Tox21 HEK293 Progesterone Receptor (PR) Antagonism Luciferase Follow-Up Assay (AID 2283940; active = hit-call score of the fitted dose curve at least 0.9, where 1 is the maximum)
How it was run: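 Loss of CellTiter-Glo ATP signal indicates cytotoxicity in HEK293-PR-A-luc cells grown in 10% charcoal-stripped FBS medium, seeded 3,000 per well and incubated 16 h with compound at 37C.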

[2] = TOX21_PR_LUC_Followup_Agonist_viability: Viability Assessment in the Tox21 HEK293 Progesterone Receptor (PR) Agonism Luciferase Follow-Up Assay (AID 2283941; active = hit-call score of the fitted dose curve at least 0.9, where 1 is the maximum;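 note: loss of signal means cytotoxicity so actives lower viability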)
How it was run: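 Seeding: HEK293-PR-A-luc, 3,000 cells/well, 5 h at 37C. Treatment: compound in DMSO, 16 h, 37C. Read: CellTiter-Glo ATP luminescence, signal loss taken as lower viability.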

[3] = target: Thyroid hormone receptor alpha (Rattus norvegicus) + Thyroid hormone receptor beta (Rattus norvegicus) (UniProt P18113+P63059); test: TOX21_TR_LUC_GH3_Antagonist_Followup: Tox21 GH3 Thyroid Hormone Receptor Antagonism Luciferase Follow-Up Assay (AID 2283942; active = hit-call score of the fitted dose curve at least 0.9, where 1 is the maximum)
How it was run: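 In a GH3 luciferase reporter line, test chemicals spanning 92 uM to 5nM final are co-incubated 24 h with 1.0 nM T3. Activity is expressed as relative luminescence units and analysed relative to DMSO.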

THRA (gene 7067) [4] = target: THRA (gene 7067) (UniProt P10827); test: TOX21_TRA_COA_Antagonist_Followup_ratio: Tox21 Thyroid Hormone Receptor alpha Antagonism through Coactivator Recruitment Follow-Up Assay, Ratio (AID 2283953; active = hit-call score of the fitted dose curve at least 0.9, where 1 is the maximum)
Chain of THRA (gene 7067) (P10827 whole entry, looked up, the tested form may be a part): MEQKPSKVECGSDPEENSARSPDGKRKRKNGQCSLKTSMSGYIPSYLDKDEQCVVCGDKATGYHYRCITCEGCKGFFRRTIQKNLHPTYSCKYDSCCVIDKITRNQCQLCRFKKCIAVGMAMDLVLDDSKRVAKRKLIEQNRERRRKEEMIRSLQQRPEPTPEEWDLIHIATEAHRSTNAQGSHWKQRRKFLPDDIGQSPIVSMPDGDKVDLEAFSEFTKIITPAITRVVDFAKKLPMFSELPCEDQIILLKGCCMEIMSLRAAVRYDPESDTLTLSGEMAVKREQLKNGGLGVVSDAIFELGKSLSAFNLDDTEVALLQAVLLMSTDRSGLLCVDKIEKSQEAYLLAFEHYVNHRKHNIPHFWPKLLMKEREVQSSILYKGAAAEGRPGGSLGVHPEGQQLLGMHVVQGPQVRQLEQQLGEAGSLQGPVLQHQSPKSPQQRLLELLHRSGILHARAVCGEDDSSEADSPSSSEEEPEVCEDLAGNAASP
How it was run: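 We measured antagonism of T3-type coactivator recruitment using a TR-FRET ratio (emission 520 and 495 nm) between a Tb-labelled anti-GST antibody on TRα LBD (2.5 nM) and SRC-2 peptide (200 nM). Activity was scaled between DMSO and T3 wells.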

THRB (gene 7068) [5] = target: THRB (gene 7068) (UniProt P10828); test: TOX21_TRB_BLA_Antagonist_Followup_ratio: Tox21 Thyroid Hormone Receptor beta Antagonism Beta-lactamase (BLA) Follow-Up Assay, Ratio (AID 2283958; active = hit-call score of the fitted dose curve at least 0.9, where 1 is the maximum)
Chain of THRB (gene 7068) (P10828 whole entry, looked up, the tested form may be a part): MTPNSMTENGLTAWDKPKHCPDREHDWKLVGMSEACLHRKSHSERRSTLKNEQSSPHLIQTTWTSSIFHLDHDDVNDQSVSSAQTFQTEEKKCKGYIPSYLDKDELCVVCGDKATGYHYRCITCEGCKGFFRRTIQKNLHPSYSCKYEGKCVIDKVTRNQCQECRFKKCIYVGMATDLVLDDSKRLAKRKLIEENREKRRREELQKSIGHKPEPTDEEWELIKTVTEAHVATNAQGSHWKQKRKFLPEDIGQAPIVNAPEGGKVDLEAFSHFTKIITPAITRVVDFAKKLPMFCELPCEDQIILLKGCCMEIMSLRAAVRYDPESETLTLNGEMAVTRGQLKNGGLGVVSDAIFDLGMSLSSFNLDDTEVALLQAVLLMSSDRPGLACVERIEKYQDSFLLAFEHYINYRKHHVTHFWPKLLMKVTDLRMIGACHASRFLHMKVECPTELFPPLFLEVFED
How it was run: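 Using charcoal-stripped 2% FBS medium, human TRβ-LBD/GAL4 reporter HEK293T cells received test compounds for 18 h. The endpoint is the cleaved-to-uncleaved substrate ratio (460/530 nm).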

[6] = TOX21_TRB_BLA_Antagonist_Followup_viability: Viability Assessment in the Tox21 Thyroid Hormone Receptor beta Antagonism Beta-lactamase (BLA) Follow-Up Assay (AID 2283961; active = hit-call score of the fitted dose curve at least 0.9, where 1 is the maximum)
How it was run: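 TRβ-bla HEK293T (human TRβ LBD fused to GAL4 DBD), 3,000 cells/well, 2% charcoal-stripped FBS, phenol red-free medium; 18 h compound exposure, 37C; CellTiter-Glo 30 min RT; luminescence, loss-of-signal readout.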

THRB (gene 7068) [7] = target: THRB (gene 7068) (UniProt P10828); test: TOX21_TRB_COA_Antagonist_Followup_ratio: Tox21 Thyroid Hormone Receptor beta Antagonism through Coactivator Recruitment Follow-Up Assay, Ratio (AID 2283967; active = hit-call score of the fitted dose curve at least 0.9, where 1 is the maximum)
How it was run: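 Coactivator (SRC-2) recruitment to purified GST-TRβ ligand-binding domain is monitored by terbium-to-fluorescein energy transfer, emission ratio 520:495 nm. DMSO wells define 0% and T3 wells 100% activity.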

[8] = target: Retinoic acid receptor RXR-alpha (Homo sapiens) (UniProt P19793); test: TOX21_TR_RXR_BLA_Antagonist_Followup_ratio: Tox21 Thyroid Hormone Receptor beta Retinoid X Receptor alpha (RXRa) Antagonism Beta-lactamase (BLA) Follow-Up Assay, Ratio (AID 2283972; active = hit-call score of the fitted dose curve at least 0.9, where 1 is the maximum)
Chain of Retinoic acid receptor RXR-alpha (Homo sapiens) (P19793 whole entry, looked up): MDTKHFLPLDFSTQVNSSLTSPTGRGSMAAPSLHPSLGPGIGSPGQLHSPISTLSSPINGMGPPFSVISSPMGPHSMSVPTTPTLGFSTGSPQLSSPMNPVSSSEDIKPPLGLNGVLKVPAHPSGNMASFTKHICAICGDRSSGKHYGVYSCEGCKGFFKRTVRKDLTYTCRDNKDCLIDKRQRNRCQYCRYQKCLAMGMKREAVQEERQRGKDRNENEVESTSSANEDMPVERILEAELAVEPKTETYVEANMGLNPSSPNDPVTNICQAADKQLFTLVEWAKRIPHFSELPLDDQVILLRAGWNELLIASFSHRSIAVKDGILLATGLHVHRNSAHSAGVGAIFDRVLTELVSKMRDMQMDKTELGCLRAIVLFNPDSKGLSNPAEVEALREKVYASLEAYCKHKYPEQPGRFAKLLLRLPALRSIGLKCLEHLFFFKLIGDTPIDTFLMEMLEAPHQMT
How it was run: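 HEK293T RXRa-bla, 2% charcoal-stripped FBS medium, 16 h compound exposure at 37C, qHTS 11 conc x3. CCF4 FRET ratio ch2/ch1 (460:530), DMSO = baseline, loss-of-signal fit.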

[9] = TOX21_TR_RXR_BLA_Antagonist_Followup_viability: Viability Assessment in the Tox21 Thyroid Hormone Receptor beta Retinoid X Receptor alpha (RXRa) Antagonism Beta-lactamase (BLA) Follow-Up Assay (AID 2283979; active = hit-call score of the fitted dose curve at least 0.9, where 1 is the maximum)
How it was run: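 RXRa-UAS-bla HEK293T cells seeded 2,500/well in phenol red-free DMEM with 2% charcoal-stripped FBS, attached 5 h, then exposed to compounds at 11 concentrations in triplicate for 16 h at 37C/5% CO2. Viability read by CellTiter-Glo ATP luminescence; bidirectional fit versus DMSO.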

[10] = CCTE_Harrill_HTTr_Viability_DMEM_6hr: (Pilot) CCTE's 6-hour Cell Viability Assessment for the High-Throughput Transcriptomics (HTTr) Platform, in MCF-7 cells cultured in DMEM + 10% fetal bovine serum, Harrill Lab (AID 2283973)
How it was run: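 Propidium iodide uptake imaged by high-content analysis after six hours of chemical treatment in an eight-concentration series. Cells: MCF-7 grown in DMEM with 10% fetal bovine serum; DMSO as baseline.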

[11] = CCTE_Harrill_HTTr_Viability_DMEM_12hr: (Pilot) CCTE's 12-hour Cell Viability Assessment for the High-Throughput Transcriptomics (HTTr) Platform, in MCF-7 cells cultured in DMEM + 10% fetal bovine serum, Harrill Lab (AID 2283974)
How it was run: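 Propidium iodide dye exclusion imaged by high-content microscopy after 12 h chemical exposure (eight concentrations) of MCF-7 cells grown in DMEM plus 10% FBS; values fitted in both directions relative to DMSO.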

[12] = CCTE_Harrill_HTTr_Viability_DMEM_24hr: (Pilot) CCTE's 24-hour Cell Viability Assessment for the High-Throughput Transcriptomics (HTTr) Platform, in MCF-7 cells cultured in DMEM + 10% fetal bovine serum, Harrill Lab (AID 2283975)
How it was run: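 Pilot study: propidium iodide dye exclusion, imaged by high content microscopy, after 24 h compound exposure (eight concentrations) in MCF-7 cultured in DMEM + 10% fetal bovine serum; DMSO served as negative control and baseline.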

[13] = CCTE_Harrill_HTTr_Viability_PRF_DMEM_6hr: (Pilot) CCTE's 6-hour Cell Viability Assessment for the High-Throughput Transcriptomics (HTTr) Platform, in MCF-7 cells cultured phenol red-free DMEM + 10% charcoal-stripped fetal bovine serum, Harrill Lab (AID 2283976)
How it was run: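 Membrane integrity by high-content imaging of propidium iodide uptake, six hours after dosing with eight concentrations. Cells: MCF-7 grown in phenol red-free DMEM plus 10% charcoal-stripped serum; DMSO serves as baseline for bidirectional fits.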

[14] = CCTE_Harrill_HTTr_Viability_PRF_DMEM_12hr: (Pilot) CCTE's 12-hour Cell Viability Assessment for the High-Throughput Transcriptomics (HTTr) Platform, in MCF-7 cells cultured in phenol red-free DMEM + 10% charcoal-stripped fetal bovine serum, Harrill Lab (AID 2283977)
How it was run: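 Membrane integrity was scored via propidium iodide dye exclusion imaging, fitted in both directions relative to DMSO. Compounds ran as eight-point dilutions for 12 hours on MCF-7 grown in phenol red-free DMEM plus 10% charcoal-stripped serum.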

[15] = CCTE_Harrill_HTTr_Viability_PRF_DMEM_24hr: (Pilot) CCTE's 24-hour Cell Viability Assessment for the High-Throughput Transcriptomics (HTTr) Platform, in MCF-7 cells cultured in phenol red-free DMEM + 10% charcoal-stripped fetal bovine serum, Harrill Lab (AID 2283980)
How it was run: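 Propidium iodide exclusion imaged at 24 h after dosing scores viability; cells were MCF-7 grown in phenol red-free DMEM plus 10% charcoal-stripped serum, tested in eight concentrations, fitted in both directions against DMSO.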

[16] = CCTE_Harrill_HTTr_Apoptosis_DMEM_6hr: (Pilot) CCTE's 6-hour Apoptosis Assessment for the High-Throughput Transcriptomics (HTTr) Platform, in MCF-7 cells cultured in DMEM + 10% fetal bovine serum, Harrill Lab (AID 2283981)
How it was run: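 MCF-7 cells grown in DMEM + 10% FBS were exposed for 6 hours to an eight-point dilution series. CellEvent Caspase 3/7 Green signal was imaged; activity fitted bidirectionally against DMSO.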

THRA (gene 7067) [17] = target: THRA (gene 7067) (UniProt P10827); test: TOX21_TRA_COA_Agonist_Followup_ratio: Tox21 Thyroid Hormone Receptor alpha Agonism through Coactivator Recruitment Follow-Up Assay, Ratio (AID 2283948)
How it was run: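 Follow-up specificity assay in which TRα ligand-binding domain, expressed as a GST fusion, recruits a fluorescein-labelled SRC-2 peptide. Energy transfer from a terbium anti-GST antibody gives the acceptor/donor ratio, fitted upward relative to DMSO.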

THRB (gene 7068) [18] = target: THRB (gene 7068) (UniProt P10828); test: TOX21_TRB_COA_Agonist_Followup_ratio: Tox21 Thyroid Hormone Receptor beta Agonism through Coactivator Recruitment Follow-Up Assay, Ratio (AID 2283963)
How it was run: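 First, the GST-fused TRβ ligand-binding domain (5.0 nM) was incubated with test compound in 0.10% BSA. Next, fluorescein-tagged SRC-2 peptide (200 nM) and terbium anti-GST antibody (2 nM) were added. Finally, TR-FRET emission ratios were normalized against DMSO and T3 controls.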

[19] = target: Retinoic acid receptor RXR-alpha (Homo sapiens) (UniProt P19793); test: TOX21_TR_RXR_BLA_Agonist_Followup_ratio: Tox21 Thyroid Hormone Receptor beta Retinoid X Receptor alpha (RXRa) Agonism Beta-lactamase (BLA) Follow-Up Assay, Ratio (AID 2283968; active = hit-call score of the fitted dose curve at least 0.9, where 1 is the maximum)
How it was run: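 Agonism is scored as an increase in the 460:530 nm beta-lactamase substrate ratio over DMSO in RXRa-UAS-bla HEK293T cells exposed for 16 h to 11 compound concentrations.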

[20] = TOX21_TR_RXR_BLA_Agonist_Followup_viability: Viability Assessment in the Tox21 Thyroid Hormone Receptor beta Retinoid X Receptor alpha (RXRa) Agonism Beta-lactamase (BLA) Follow-Up Assay (AID 2283970; active = hit-call score of the fitted dose curve at least 0.9, where 1 is the maximum)
How it was run: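 Luminescent ATP read (CellTiter-Glo) after 16h exposure of RXRa-UAS-bla HEK293T cells at 37C/5% CO2. Activity normalized to DMSO; signal loss scored as reduced viability.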

Measured: AC50

O=P(OC(CCl)CCl)(OC(CCl)CCl)OC(CCl)CCl
inactive: [1] | [2]

CC(C)c1cccc(C(C)C)c1N1C(=O)c2ccc(O)cc2C1=O
active: THRB (gene 7068) [5] 8.53 µM
inactive: [1] | [2] | [3] | THRA (gene 7067) [4] | [6] | THRB (gene 7068) [7] | [8] | [9]

CC[C@H](C)C(=O)O[C@H]1C[C@@H](C)C=C2C=C[C@H](C)[C@H](CC[C@@H]3C[C@@H](O)CC(=O)O3)[C@H]21
inactive: [10] | [11] | [12] | [13] | [14] | [15] | [16]

CCC(C)(C)C(=O)O[C@H]1C[C@@H](C)C=C2C=C[C@H](C)[C@H](CC[C@@H]3C[C@@H](O)CC(=O)O3)[C@H]21
inactive: [10] | [11] | [12] | [13] | [14] | [15] | [16]

CC(C)=CCC/C(C)=C\CO
inactive: THRA (gene 7067) [17] | THRB (gene 7068) [18] | [19] | [20]
